From publication PMC12820563, “FoxP3 forms a head-to-head dimer in vivo and stabilizes its multimerization on adjacent microsatellites”
Whole data set: some 16,000 sequences, median “rpm ratio (pull-down/input)” near 0.5, cut for the highest 2% near 5.5. The full list was thinned out, with the highest values kept by preference.

molecular target: T1, MBP-FoxP3dN (Mus musculus, UniProt Q99JB6 188-423); assay: PD-seq (MBP pull-down with sequencing); 20 mM Tris-HCl pH 7.5, 100 mM NaCl, 1.5 mM MgCl2, 0.4 uM protein, 0.1 uM dsDNA library, 30 min, room temperature, amylose pull-down; high values mean tight binding; conditions: protein: recombinant; tags: His6-MBP; chain copies: 2; dsDNA, one strand shown
T1 sequence: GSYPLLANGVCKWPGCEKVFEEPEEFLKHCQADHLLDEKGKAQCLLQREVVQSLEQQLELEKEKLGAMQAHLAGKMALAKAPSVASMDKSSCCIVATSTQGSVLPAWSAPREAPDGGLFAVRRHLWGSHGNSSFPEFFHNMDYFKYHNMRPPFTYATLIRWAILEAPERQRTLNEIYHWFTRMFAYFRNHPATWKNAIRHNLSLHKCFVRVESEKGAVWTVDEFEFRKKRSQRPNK
How it was run: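 A fragment of mouse FoxP3 or FoxP1 without its N-terminus, carrying a His6-MBP tag and produced in E. coli, was combined at 0.4 µM with a 0.1 µM degenerate double-stranded DNA library filled in with Klenow. The mixture sat for 30 min at room temperature in Tris pH 7.5 buffer containing NaCl and MgCl2. Protein–DNA complexes were captured on amylose resin, washed three times, and the DNA was freed with proteinase K, barcoded by PCR and sequenced on Illumina. Binding is expressed as reads-per-million enrichment of pull-down over input, with replicates pooled.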

Sequence	binding signal
GATGATTGTTCTCCCAGCTGATGAATTGTGCCACTCGAGTAAACAAATTTTCCTAATCTTTCTGTTCAAGCGCCATCTAC	6.84 RPM ratio (pull-down/input)
GATGATTGTTCTCCCAGCTGATGAATTTCTGTATTCGAGTAAACAAATTTTCCTAATCTTTCTGTTCAAGCGCCATCTAC	1.38 RPM ratio (pull-down/input)
GATGATTGTTCTCCCAGCTGATGAATTGGGAACTTCGAGTAAACAAATTTTCCTAATCTTTCTGTTCAAGCGCCATCTAC	0.252 RPM ratio (pull-down/input)
GATGATTGTTCTCCCAGCTGATGAATTGTATACATCGAGTAAACAAATTTTCCTAATCTTTCTGTTCAAGCGCCATCTAC	5.87 RPM ratio (pull-down/input)
GATGATTGTTCTCCCAGCTGATGAATTACCACTGTCGAGTAAACAAATTTTCCTAATCTTTCTGTTCAAGCGCCATCTAC	0.41 RPM ratio (pull-down/input)
GATGATTGTTCTCCCAGCTGATGAATTCTTTGGCTCGAGTAAACAAATTTTCCTAATCTTTCTGTTCAAGCGCCATCTAC	0.217 RPM ratio (pull-down/input)
GATGATTGTTCTCCCAGCTGATGAATTGCCTTTGTCGAGTAAACAAATTTTCCTAATCTTTCTGTTCAAGCGCCATCTAC	0.946 RPM ratio (pull-down/input)
GATGATTGTTCTCCCAGCTGATGAATTTTGCACGTCGAGTAAACAAATTTTCCTAATCTTTCTGTTCAAGCGCCATCTAC	3.32 RPM ratio (pull-down/input)
GATGATTGTTCTCCCAGCTGATGAATTCCCTGTGTCGAGTAAACAAATTTTCCTAATCTTTCTGTTCAAGCGCCATCTAC	0.347 RPM ratio (pull-down/input)
GATGATTGTTCTCCCAGCTGATGAATTGTGTCCTTCGAGTAAACAAATTTTCCTAATCTTTCTGTTCAAGCGCCATCTAC	1.89 RPM ratio (pull-down/input)
GATGATTGTTCTCCCAGCTGATGAATTGAGTGCCTCGAGTAAACAAATTTTCCTAATCTTTCTGTTCAAGCGCCATCTAC	0.963 RPM ratio (pull-down/input)
GATGATTGTTCTCCCAGCTGATGAATTTTTAGGATCGAGTAAACAAATTTTCCTAATCTTTCTGTTCAAGCGCCATCTAC	0.222 RPM ratio (pull-down/input)
GATGATTGTTCTCCCAGCTGATGAATTAGACCAGTCGAGTAAACAAATTTTCCTAATCTTTCTGTTCAAGCGCCATCTAC	0.233 RPM ratio (pull-down/input)
GATGATTGTTCTCCCAGCTGATGAATTGCCTCCATCGAGTAAACAAATTTTCCTAATCTTTCTGTTCAAGCGCCATCTAC	1.28 RPM ratio (pull-down/input)
GATGATTGTTCTCCCAGCTGATGAATTGGGTCATTCGAGTAAACAAATTTTCCTAATCTTTCTGTTCAAGCGCCATCTAC	0.64 RPM ratio (pull-down/input)
GATGATTGTTCTCCCAGCTGATGAATTCTAGGTATCGAGTAAACAAATTTTCCTAATCTTTCTGTTCAAGCGCCATCTAC	0.464 RPM ratio (pull-down/input)

Sequence	binding signal
GATGATTGTTCTCCCAGCTGATGAATTTGTGTTGTCGAGTAAACAAATTTTCCTAATCTTTCTGTTCAAGCGCCATCTAC	6.27 RPM ratio (pull-down/input)
GATGATTGTTCTCCCAGCTGATGAATTCCCTGCCTCGAGTAAACAAATTTTCCTAATCTTTCTGTTCAAGCGCCATCTAC	0.312 RPM ratio (pull-down/input)
GATGATTGTTCTCCCAGCTGATGAATTTTATGTGTCGAGTAAACAAATTTTCCTAATCTTTCTGTTCAAGCGCCATCTAC	2.49 RPM ratio (pull-down/input)
GATGATTGTTCTCCCAGCTGATGAATTTTAGGCCTCGAGTAAACAAATTTTCCTAATCTTTCTGTTCAAGCGCCATCTAC	0.444 RPM ratio (pull-down/input)
GATGATTGTTCTCCCAGCTGATGAATTCTTTGATTCGAGTAAACAAATTTTCCTAATCTTTCTGTTCAAGCGCCATCTAC	0.276 RPM ratio (pull-down/input)
GATGATTGTTCTCCCAGCTGATGAATTATTGTTATCGAGTAAACAAATTTTCCTAATCTTTCTGTTCAAGCGCCATCTAC	3.55 RPM ratio (pull-down/input)
GATGATTGTTCTCCCAGCTGATGAATTGCTTTATTCGAGTAAACAAATTTTCCTAATCTTTCTGTTCAAGCGCCATCTAC	1.09 RPM ratio (pull-down/input)
GATGATTGTTCTCCCAGCTGATGAATTTGAGTTATCGAGTAAACAAATTTTCCTAATCTTTCTGTTCAAGCGCCATCTAC	0.953 RPM ratio (pull-down/input)
GATGATTGTTCTCCCAGCTGATGAATTCGCATCTTCGAGTAAACAAATTTTCCTAATCTTTCTGTTCAAGCGCCATCTAC	5.81 RPM ratio (pull-down/input)
GATGATTGTTCTCCCAGCTGATGAATTGTTTATGTCGAGTAAACAAATTTTCCTAATCTTTCTGTTCAAGCGCCATCTAC	7 RPM ratio (pull-down/input)
GATGATTGTTCTCCCAGCTGATGAATTGTATGTATCGAGTAAACAAATTTTCCTAATCTTTCTGTTCAAGCGCCATCTAC	4.55 RPM ratio (pull-down/input)
GATGATTGTTCTCCCAGCTGATGAATTAGGCTGATCGAGTAAACAAATTTTCCTAATCTTTCTGTTCAAGCGCCATCTAC	0.537 RPM ratio (pull-down/input)
GATGATTGTTCTCCCAGCTGATGAATTTGCTTCTTCGAGTAAACAAATTTTCCTAATCTTTCTGTTCAAGCGCCATCTAC	2.97 RPM ratio (pull-down/input)
GATGATTGTTCTCCCAGCTGATGAATTACGCCATTCGAGTAAACAAATTTTCCTAATCTTTCTGTTCAAGCGCCATCTAC	5.04 RPM ratio (pull-down/input)
GATGATTGTTCTCCCAGCTGATGAATTACTGGGGTCGAGTAAACAAATTTTCCTAATCTTTCTGTTCAAGCGCCATCTAC	0.231 RPM ratio (pull-down/input)
